Only a selection was taken, and hits are over-represented in it overall.
12-LOX inh – inhibitors of human 12S-lipoxygenase ALOX12; P18054; Potency, µM (top dose mostly 108 µM), inactives show at the top dose activity change, negative = inhibition, usual class: inhibitors; 580,000 compounds, 1.1% hits; AID 1671190; purified 12hLO, xylenol orange hydroperoxide absorbance; note: potency is the fitted concentration of half-maximal effect
Target sequence (P18054 whole entry, looked up): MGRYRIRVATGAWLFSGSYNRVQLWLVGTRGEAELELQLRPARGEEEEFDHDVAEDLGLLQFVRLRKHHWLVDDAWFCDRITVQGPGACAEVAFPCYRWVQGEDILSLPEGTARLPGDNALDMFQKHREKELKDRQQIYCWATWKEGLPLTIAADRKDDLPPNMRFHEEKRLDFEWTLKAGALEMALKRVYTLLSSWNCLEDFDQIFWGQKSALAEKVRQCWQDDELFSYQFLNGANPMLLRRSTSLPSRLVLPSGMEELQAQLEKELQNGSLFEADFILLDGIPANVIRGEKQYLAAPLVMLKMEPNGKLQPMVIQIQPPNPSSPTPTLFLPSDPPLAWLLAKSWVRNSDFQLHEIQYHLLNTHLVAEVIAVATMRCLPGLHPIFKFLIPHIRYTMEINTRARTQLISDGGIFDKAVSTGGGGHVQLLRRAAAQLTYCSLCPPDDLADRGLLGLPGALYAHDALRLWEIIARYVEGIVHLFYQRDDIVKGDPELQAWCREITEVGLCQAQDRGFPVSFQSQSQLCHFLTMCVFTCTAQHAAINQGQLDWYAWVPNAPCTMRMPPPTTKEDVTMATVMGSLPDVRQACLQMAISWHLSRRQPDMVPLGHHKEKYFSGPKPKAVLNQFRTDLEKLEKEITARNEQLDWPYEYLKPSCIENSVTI
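Purified human 12hLO (150 nM final) in 25 mM Hepes, 0.01% Triton X-100, pH 7.0 was preincubated 15 min at room temperature with compound. Then 40 uM arachidonic acid was added, 30 min. Hydroperoxide was read by Fe-XO absorbance ratio 573/405 nm.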
TDP1 cell CPT – DT40-hTDP1 cell growth loss with CPT. chicken DT40 Tdp1-/-;hTDP1 cells + 20 nM CPT, ATP luminescence, 48 h. Potency, µM (highest dose often 46.2 µM), inactives show at the top dose activity change, negative = growth inhibition, actives largely listed as inhibitors. 420,000 compounds, 12% hits. AID 686979; note: potency is the fitted concentration of half-maximal effect; nearly all actives have a fitted effect of over 55% in size
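Chicken DT40 Tdp1-/- cells stably complemented with human TDP1 were seeded at 400 cells/well in medium containing 20 nM camptothecin, exposed to pin-transferred compounds, and grown at 37 °C for at least 48 hr. Viability was read as ATP luminescence.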
HT1080 IDH1KD tx – kills HT-1080 cells with IDH1 knockdown; HT-1080 IDH1 knockdown viability, ATP luminescence, 48 h; Potency, µM (titrated, usually from 46.1 µM), without a hit: at the highest dose activity, negative = toxicity, usual class: cytotoxic; 360,000 compounds, 2% hits;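 note: potency is the fitted concentration of half-maximal effect; 0% = DMSO wells and -100% = cell-free medium wells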
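IDH1KD HT-1080 cells, 750/well, RPMI + 5% FBS; compound pinned after 2 h settling; 48 h, 37 °C; CellTiter-Glo luminescence; % activity normalised to DMSO and no-cell wells; curves fitted, classed by r2 and efficacy.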
HT1080NT lethal – kills 2HG-producing HT-1080-NT fibrosarcoma cells | HT-1080-NT fibrosarcoma viability, CellTiter-Glo ATP luminescence, 48 h | Potency, µM (top dose mostly 46.1 µM), for the others: at the highest dose activity, negative = less viability, most hits filed as cytotoxic | 360,000 compounds, 1.6% hits | AID 686970;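 note: NT is the 2HG producing partner of a matched IDH1 knockdown line; potency is the fitted concentration of half-maximal effect; 0% = DMSO-treated cells and -100% = media-only wells without cells; nearly all actives have a fitted effect of over 55% in size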
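HT-1080-NT fibrosarcoma cells (2HG-overproducing), 750 cells/well in RPMI with 5% FBS, dosed after 2 h and incubated 48 h at 37C. CellTiter-Glo luminescence normalized to DMSO and no-cell wells; concentration-response curves fitted and classed.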
DT40 TDP1 no CPT – qHTS for Inhibitors of human tyrosyl-DNA phosphodiesterase 1 (TDP1): qHTS in cells in absence of CPT. DT40 Tdp1-/- hTDP1 cells, no CPT, ATP luminescence, 48 h. Potency, µM (titrated, usually from 46.2 µM), for the others: at the highest dose activity change, negative = growth inhibition, most hits filed as inhibitors. 420,000 compounds, 15% hits. AID 686978, 2013; note: potency is the fitted concentration of half-maximal effect; nearly all actives have a fitted effect of over 55% in size
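No-CPT arm: Tdp1-/-;hTDP1 DT40 cells (400/well) plus compounds, incubated ≥48 hr at 37 °C. Readout CellTiter-Glo luminescence.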
IL-1B inflam inh – inhibitors of inflammasome signaling (IL-1 beta secretion). 360,000 compounds, 4.7% hits. activity change, % at 57.5 µM. THP-1 LPS/ATP IL-1B secretion, AlphaLISA, 16 h; hits give low values; in the data active = activity change below about -50%; inconclusive = mostly about -30% to -49%
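Secreted IL-1B measured by AlphaLISA bead assay after 16 h compound exposure of THP-1 cells; compounds (final up to 57.5 uM) added 1 h before LPS (250 ng/mL) and ATP (1.25 mM) stimulation; lower signal means less secretion.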
Numbers without * were called inactive; i = inactive; ? = inconclusive; nt = no result given; [ ] = another dose, or the depositor's remark. Unless noted, calls come from the whole dose curve; as a rule, active = well fitted curve in the direction sought with a large enough effect; inconclusive = small, poorly fitted or top-dose-only effect, or another doubt; inactive = no such curve, though single readings can be large; an effect the other way counts as inactive or inconclusive. Unless noted, % is set by controls: 0 for no effect and ±100 for the full control effect.

SMILES	12-LOX inh	TDP1 cell CPT	HT1080 IDH1KD tx	HT1080NT lethal	DT40 TDP1 no CPT	IL-1B inflam inh
CCCCC1=CC2=CC(=O)C(C)(OC(=O)CCc3ccccc3)C(=O)C2=CO1 (centres undefined)	13µM*	?	-1%	5%	3%	0
CCCCN(CCCC)c1cc(F)nc(N)n1	-5%	nt	nt	nt	nt	nt
Cc1cc(C)cc(C(O)c2ncc(-c3ccc(C(F)(F)F)cc3)[nH]2)c1 (centres undefined)	-3%	?	?	?	16µM*	107
Cc1cccc(-c2cnc(C(O)c3ccc(Cl)cc3C)[nH]2)c1 (centres undefined)	-22%	?	?	?	18µM*	-8
CCOC(=O)CSc1cccc2cccnc12	?	5.8µM*	?	-27%	5.8µM*	-3
Cc1cc(C(=O)N2CCCCCC2)cc(S(=O)(=O)N2CCC(C)CC2)c1C	11%	nt	nt	nt	nt	nt
O=C(CC1C=CCC1)NCCc1ccccn1 (centres undefined)	31%	nt	nt	nt	nt	nt
COc1cccc(N/C(=N/C(=S)Nc2ccc(C)cc2C)Nc2nc(C)cc(C)n2)c1	0%	?	?	?	18µM*	70
O=C(N/N=C/c1c[nH]c2ccc(Br)cc12)c1ccn(Cc2ccc(Cl)cc2Cl)n1	-8%	?	?	?	21µM*	?
O=C(Nc1ccc(Cl)c(C(F)(F)F)c1)c1ccc(I)cc1	-27%	nt	nt	nt	nt	nt
Nc1ccccc1C(=O)Nc1ccccn1	0%	nt	nt	nt	nt	nt
O/N=C1\CCc2cc(Cl)ccc21	6%	-20%	7%	2%	-19%	13
COc1ccc(OC)c(CNS(=O)(=O)c2cc(-c3cc(C)no3)ccc2OC)c1	3%	-12%	-1%	2%	-14%	7
O=C(Cc1csc(NC(=O)Nc2cccc(Cl)c2)n1)NCc1ccccn1	-10%	2.1µM*	-11%	0%	2.6µM*	-6
CCO[C@H]1CN(Cc2ccc(OC)c(OCc3cccc(F)c3)c2)C[C@@H]1O	4%	nt	nt	nt	nt	nt
COc1ccc(S(=O)(=O)Cc2ccc(C(=O)N3CCN(c4cccc(C)c4)C(C)C3)o2)cc1 (centres undefined)	-1%	5.2µM*	12µM*	2.6µM*	5.2µM*	11
CN(CC(=O)Nc1cccc(F)c1)Cc1ncc(-c2ccc(F)cc2)o1	22%	nt	nt	nt	nt	nt
Cc1ccc(S(=O)(=O)CC(=O)Nc2sc3c(c2C(N)=O)CCCC3)cc1	-2%	15µM*	nt	nt	21µM*	nt
CCN(C(=O)Cn1cnc2onc(-c3ccc(F)cc3)c2c1=O)c1ccc(OC)cc1	?	18µM*	nt	nt	12µM*	nt
COc1cc(/C=C2\C(=O)ON=C2c2ccc(Cl)cc2)ccc1O	?	16µM*	9%	7%	23µM*	-95*
CC(C)O/C(=N\S(=O)(=O)c1ccc(Cl)cc1)c1ccccc1	-11%	-3%	-2%	14%	-9%	6
CCCNC(=O)CSc1cn(CC(=O)N2CCCCCC2)c2ccccc12	-22%	-18%	nt	nt	-22%	nt
Cc1nc(-c2cnccn2)n(CC(=O)Nc2ccc(F)c(Cl)c2)c(=O)c1C	8%	nt	nt	nt	nt	nt
COCc1cc(C)nc(OCC(=O)N/N=C/c2ccc(-c3cc([N+](=O)[O-])ccc3C)o2)c1C#N	0%	?	-28%	1%	?	-26
CCOc1ccc(NC(=O)COC(=O)c2ncc(Cl)c(Cl)c2Cl)cc1	0%	-2%	-3%	3%	2%	7
SMILES	12-LOX inh	TDP1 cell CPT	HT1080 IDH1KD tx	HT1080NT lethal	DT40 TDP1 no CPT	IL-1B inflam inh
Cc1occc1C(=O)N1CCC2(CCCN(Cc3ccc(F)c(F)c3)C2)C1 (centres undefined)	1%	15µM*	-21%	-23%	16µM*	-25
Cc1nc2cc(NC(=O)CN(C)C(=O)c3ccco3)ccc2o1	10%	nt	nt	nt	nt	nt
CCc1ccccc1NC(=O)c1noc(C(C)C)c1[N+](=O)[O-]	-18%	15µM*	?	?	?	?
CN(C)CCCN(C(=O)c1ccc(C(=O)c2ccccc2)cc1)c1nc2ccc(F)cc2s1	?	?	-11%	-18%	?	-27
COC(=O)c1ccc(C(=O)OC)c(NC(=O)CN2CCN(c3ccccc3OC)CC2)c1	-26%	?	9%	-5%	26µM*	-10
O=C(Nc1ccccc1)c1nc(S(=O)(=O)Cc2ccccc2F)ncc1Cl	nt	1.1µM*	nt	nt	1.1µM*	nt
O=C(COC(=O)c1ccc(Br)c([N+](=O)[O-])c1)c1ccc(Br)cc1	-47%	nt	nt	nt	nt	nt
Cc1ccc(OCC(=O)N/N=C/C=C/c2ccco2)cc1C	40µM*	?	-18%	4%	?	?
CO[C@@H]1[C@@H](O[C@@H]2O[C@H](C)[C@@H](O[C@H]3C[C@@](C)(O)[C@@H](OC(=O)CC(C)C)[C@H](C)O3)[C@H](N(C)C)[C@H]2O)[C@@H](CC=O)C[C@@H](C)C(=O)/C=C/C2OC2C[C@@H](C)OC(=O)C[C@H]1OC(C)=O (some centres undefined)	nt	3.8µM*	nt	nt	3.3µM*	nt
N#Cc1c(N2CCOCC2)nc(-c2ccco2)c2c1CCCC2	?	?	-5%	-5%	?	-78*
COc1cc(-c2ccc(C)cc2)nc2ccc(C(=O)N3CCC(C(N)=O)CC3)cc12	-11%	nt	nt	nt	nt	nt
CC(C)C[C@@]12C(=O)N(c3ccc(Br)cc3)C(=O)N1[C@H](c1ccc(Br)cc1)[C@@H]1C(=O)N(C(C)(C)C)C(=O)[C@@H]12	?	?	-10%	-26%	?	0
COc1ccc(/C=N/NC(=O)c2ccn[nH]2)cc1COc1ccc(F)cc1	60%[57.4 µM]	16µM*	-18%	-9%	?	163
COc1cc(CN2CCC3(CCC(CNC(=O)c4ccccc4)O3)CC2)cc(OC)c1 (centres undefined)	5%	10µM*	nt	nt	?	nt
NC(=O)[C@@H](Cc1c[nH]c2ccccc12)NC(=O)[C@@H]1[C@@H](NC(=O)NC2CCCCC2)CCN1C(=O)c1cnccn1	-7%	nt	nt	nt	nt	nt
O=C(O)CN1C(=O)/C(=C\c2cccc(OCc3ccccc3F)c2)SC1=S	40µM*	1%	-21%	-25%	-1%	-10

Screening data deposited in PubChem BioAssay by National Center for Advancing Translational Sciences (NCATS).
